Results on 54 compounds are retold here after PubChem BioAssay AID504834 (National Center for Advancing Translational Sciences (NCATS), 2011).

SMILES strings stand for the structures. Screen size: about 320,000 compounds; about 22,000 (6.9%) were called active. Not shown: some 27% with an inconclusive outcome. The full list was thinned out, with actives kept by preference. Unmarked numbers belong to inactive results. Calls follow the shape of the dose curve; as a rule, active = well fitted inhibition curve with a large enough effect; inconclusive = small, poorly fitted or top-dose-only effect, or another doubt; inactive = no such curve, though single readings can be large or run the other way.
% is scaled to controls: 0 for no effect and ±100 for the full control effect; potency is read from the fitted curve at half-maximal effect.

This assay can be described thus: Primary qHTS for delayed death inhibitors of the malarial parasite plastid, 96 hour incubation. Conditions: P. falciparum luciferase reporter growth; series mostly up to 28.7 µM; activity change, negative = inhibition: at the top concentration. From the text:
The goal of this screen is to discover new antimalarial compounds that act by inhibiting the development of the apicoplast in the malarial parasite Plasmodium falciparum. The biochemical processes that make this organelle essential for erythrocytic stage parasites are not well understood. However, antibiotics such as azithromycin and tetracycline, which target the apicoplast translational machinery, have a potent antimalarial effect.
We have developed a cell-based assay that measures parasite growth based on the expression of an integrated copy of a firefly luciferase reporter. To detect small molecules that cause this "delayed death" phenotype, erythrocytes infected with the luciferase-expressing parasites were incubated with compounds for either one or two generations, corresponding to 48 and 96 hours, respectively. Compounds that inhibit parasite growth in the second generation, but not the first, should be enriched in antimalarials that target the apicoplast. Growth inhibition is detected by a decrease in luciferase activity.
Assay Provider: David Fidock and Eric Ekland, Columbia University
Keywords: NIH Roadmap, MLPCN, MLI, MLSMR, qHTS, NCGC, qHTS, malaria, luciferase, viability
Four microliters of infected erythrocytes (2% hematocrit, 0.05% parasitemia final concentration) in culture medium were dispensed and the plates incubated for 96 hours at 37 C in 5% CO2. Two microliters of luciferase detection reagent was added and luminescence was detected by a ViewLux (PerkinElmer) reader.
`Cc1ccc(CNC(=O)CCN2C(=O)[C@@H]3Cc4ccccc4CN3C2=O)cc1`: the “activity change, negative = inhibition” value is -24.8%. Regarding `COc1cc(Cl)c(C)cc1NC(=O)CSc1nnc(-c2ccco2)n1CC(C)C`, the Potency was 10.4 µM (active). Consider `CN(CC(=O)NCCN1CCOCC1)S(=O)(=O)c1ccc(F)cc1`, for which the “activity change, negative = inhibition” value was 20.1%. For `COC(=O)c1ccc2c(=O)n(CCN3CCOCC3)c(SCC(=O)Nc3cccc(OC)c3)nc2c1`, the Potency was 13.1 µM (active). Regarding `O=C(Nc1ccncc1)c1ccc([N+](=O)[O-])cc1Cl`, the “activity change, negative = inhibition” value was 38.2%. `Cc1ccc2[nH]c(=O)c(CC(=O)O)c(-c3ccccc3)c2c1`: the “activity change, negative = inhibition” value was 0.826%. Regarding `O=C(Cc1c(Cl)cccc1Cl)NC1CC1`, the “activity change, negative = inhibition” value was 0.175%. Take `CC(=O)N1CCC(C(=O)OCc2ccc(Cl)cc2)(c2ccccc2)CC1`: the “activity change, negative = inhibition” value was -22%. In the case of `O=C(O)c1ccc2c(=O)n3c(nc2c1)/C(=C/c1ccc(Cl)c([N+](=O)[O-])c1)CC3`, the “activity change, negative = inhibition” value was -21.2%.

For the compound `CC1CCN(C(=O)c2ccccc2NC(=O)Cc2ccccc2)CC1`, the “activity change, negative = inhibition” value was 7.37%. On the same count and under the same terms, for `O=C(CNC(=O)c1ccc2ccccc2c1)Nc1ncccc1O` the value was 127%; for `Nc1nnc2c(C(F)(F)F)nc3ccccc3n12`, 37.9%; for `CCCCc1ccc(NC(=O)CN2C(=O)NC(Cc3ccccc3)C2=O)cc1` (centres undefined), 2.93%.

As for `Cc1occc(=O)c1OCc1c(Cl)cccc1Cl`, the “activity change, negative = inhibition” value was -28.6%. Consider `O=C(COC(=O)c1ccc(Cl)nc1)NCc1cccs1`, for which the Potency was 2.33 µM (active). On to `Cc1ccc(NC(=O)CN2CCc3ccccc3C2)cc1`, for which the “activity change, negative = inhibition” value was 21.5%. With `COc1ccccc1C(CNC(=O)c1cccc(NS(=O)(=O)c2ccc(Br)cc2)c1)N(C)C` (centres undefined), the Potency is 6.57 µM (active). For the compound `O=C(N[C@@H](Cc1c[nH]c2ccccc12)C(=O)O)OCC1c2ccccc2-c2ccccc21`, the “activity change, negative = inhibition” value was 41%. For the compound `C/C(=N\Nc1ccc(S(N)(=O)=O)cc1[N+](=O)[O-])c1cccs1`, the “activity change, negative = inhibition” value was 7.59%. Same read-out and setting: for `COc1ccc(Nc2nc(Cl)nc(NCc3ccco3)n2)cc1` the value was 48.6%; for `O=C(/C=C/c1ccc(Cl)cc1)NCCCn1ccnc1`, -24.8%. As to `COc1ccc(C2=NN(C(=O)CSc3nnnn3C)C(c3ccco3)C2)cc1` (centres undefined), the “activity change, negative = inhibition” value was 12.9%.

Take `CC(C)N(Cc1nnc(-c2ccc(Cl)cc2)o1)C(=O)C1=COCCO1`: the “activity change, negative = inhibition” value was -0.891%.

As for `N#Cc1ccsc1NC(=O)CN1CCN(S(=O)(=O)c2cc(Cl)ccc2Cl)CC1`, the Potency was 4.15 µM (active). `Cc1ccsc1/C=N/NC(=O)Cc1cc(=O)[nH][nH]1`: the “activity change, negative = inhibition” value was -14.1%. On to `O=C(Nc1ccccc1)c1ccc(NC(=O)c2cccs2)cc1`, for which the “activity change, negative = inhibition” value is -8.55%. As for `CC1CCCCC1NC(=O)CSc1nnc(-c2ccncc2)n1CCCN(C)C` (centres undefined), the “activity change, negative = inhibition” value is 6.86%. In the case of `CCCCC/C=C/C1=CC(=O)C[C@H](c2ccc(Cl)cc2)C1`, the “activity change, negative = inhibition” value is -8.55%. As for `NC(=O)N1CCCC1C(=O)Nc1ccc(Cl)c(Cl)c1` (centres undefined), the “activity change, negative = inhibition” value was 9.43%. `NS(=O)(=O)c1ccc(NC(=O)/C=C/c2ccccc2Cl)cc1`: the Potency was 10.4 µM (active). Turning to `CN(NC(=O)c1ccccc1)c1nc2ccccc2nc1C(F)(F)F`, the “activity change, negative = inhibition” value is 31.1%. Same read-out and setting: then `COc1ccc(SCCN2CCN(CC(C)C)CCC2=O)cc1`, with 39.1%.

On to `CC1(C)C2CCC1(CS(=O)(=O)NCCc1c[nH]c3ccccc13)C(=O)C2` (centres undefined), for which the “activity change, negative = inhibition” value is -23.1%. Same read-out and setting: then `COCCCNC(=O)Cn1c(=O)n(Cc2ccccc2Cl)c(=O)c2cc(OC)c(OC)cc21`, with 33.6%. As for `Cc1ccccc1NC(=S)N(CCCN1CCOCC1)Cc1cccs1`, the Potency is 3.7 µM (active).

For the compound `CCOC(=O)c1[nH]ncc1CN1CCCC(C(=O)c2ccc(OC)cc2C)C1` (centres undefined), the Potency was 8.28 µM (active). Regarding `O=C(NC(=O)c1ccccc1)Nc1ccccc1O`, the “activity change, negative = inhibition” value is 37.6%.

`O=S(=O)(Nc1cccc(Oc2ccc(Cl)cc2)n1)c1ccc(F)cc1`: the “activity change, negative = inhibition” value was 5.23%. `Cc1ccc(S(=O)(=O)N(Cc2ccccc2)c2ccccn2)cc1[N+](=O)[O-]`: the “activity change, negative = inhibition” value is -14.9%. As to `COc1ccc(N2C(=O)C3CCCN3C2c2cc(OC)c(OC)cc2OC)cc1` (centres undefined), the “activity change, negative = inhibition” value is 45.6%.

With `COc1cccc(N(CC(=O)NC2CCCCCC2)S(=O)(=O)c2ccccc2)c1`, the Potency is 13.1 µM (active). Consider `Cc1ccccc1-c1n[nH]c(=S)n1C`, for which the activity change, negative = inhibition was 19.3% [at 5.75 µM]. As to `COc1ccc(CCOC(=O)CNC(=O)c2ccc(Cl)cc2Cl)cc1`, the “activity change, negative = inhibition” value was -13.4%. Turning to `CN1CCN(CC(=O)Nc2sc3c(c2C#N)CCC(C(C)(C)C)C3)CC1` (centres undefined), the “activity change, negative = inhibition” value was 4.93%. Regarding `COc1ccc(NC(=O)C(CC(C)C)NC(=O)C2CCC(C)CC2)cc1` (centres undefined), the “activity change, negative = inhibition” value was -1.4%. Turning to `CC(=O)Oc1ccc2c(=O)oc(-c3ccc([N+](=O)[O-])cc3)nc2c1`, the Potency is 2.33 µM (active). On to `COc1ccc(NC(=S)Nc2ccccc2Cl)cn1`, for which the “activity change, negative = inhibition” value was 30.6%. With `O=C(C(=O)N1CCc2ccccc2C1)N1CCc2ccccc2C1`, the “activity change, negative = inhibition” value is 89.7%. Turning to `O=C(NCC(=O)N(c1ccccc1)C(C(=O)NCC1CCCO1)c1ccccc1)c1cccs1` (centres undefined), the “activity change, negative = inhibition” value was -23.4%. With `S=C(NCCCc1ccccc1)Nc1ccc(Br)cc1`, the “activity change, negative = inhibition” value was 40.7%. Turning to `COc1ccc(-c2oc3ncnc(NCCCO)c3c2-c2ccc(OC)cc2)cc1`, the Potency was 2.08 µM (active).

Turning to `COC(=O)c1ccc(-n2cnc3ccccc32)nc1`, the “activity change, negative = inhibition” value was 0%.

Take `COCCNc1nc(N)c([N+](=O)[O-])c(NCCO)n1`: the “activity change, negative = inhibition” value is 31.3%. The same measure, in the same setting: then `COc1ccc(OC)c(CN2CCN(C(=O)CNC(=O)c3cc(C)cc(C)c3)CC2)c1`, with 48.5%.
